High-throughput results (PubChem BioAssay)
In the library only some 21% were active in any assay of this set; here they are far more common.
Pf growth 48h – inhibits P. falciparum growth in the first generation, 48 h | AID 504832 | P. falciparum luciferase growth in erythrocytes, 48 h | hit rate 5.9% among 310,000 | Potency, µM (doses to about 28.7 µM), inactives show at the highest dose activity change, negative = inhibition, usual class: inhibitors; further: potency means the concentration at half of the fitted maximal effect; on the % scale 0 is the no-effect control and ±100 the full control effect
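Read-out is firefly luciferase luminescence from an integrated reporter in P. falciparum, so falling signal marks reduced parasite growth. Infected erythrocytes were at 2% hematocrit and 0.1% parasitemia (final) in Albumax-supplemented RPMI 1640.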
Shiga inhibitor – Shiga toxin inhibition | Vero cells, Shiga toxin protein synthesis inhibition reporter | inhibition, % at 38.7 µM | hit rate 9.2% among 290,000 | AID 2315; in the data active means inhibition mostly above about 28%, no sharp cut-off; inactive means mostly below about 43%; further: 0% is about no effect
Cycloheximide cs – counter-screen hit for Shiga toxin inhibitors, cycloheximide. cell reporter, cycloheximide protein synthesis inhibition counterscreen. hit rate 12% among 300,000. max response, %; in the data active means max response mostly above about 13%, no sharp cut-off; inactive means mostly below about 14%; further: read at 38.3 µM for the half of the compounds with a filed dose; 0% is about no effect
Sm TGR inh – S. mansoni TGR enzyme inhibition. Q962Y6. purified TGR, DTNB reduction, TNB absorbance 405 nm. Potency, µM (series often up to 114 µM), without a hit: at the top dose activity change, negative = inhibition, hits mostly inhibitors. hit rate 3% among 360,000. AID 485364; further: potency means the concentration at half of the fitted maximal effect; on the % scale 0 is the no-effect control and ±100 the full control effect; nearly all actives have a fitted effect of over 60% in size
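First, TGR (20 nM dispensed) and NADPH were mixed with compound. Second, a 15 min room-temperature incubation followed. Third, further NADPH and then DTNB were added to start the reaction. Finally, TNB absorbance was monitored kinetically.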
Pf growth 96h – inhibits malaria parasite growth, 96 h; P. falciparum luciferase reporter growth, 96 h; Potency, µM (series often up to 28.7 µM), for the others: top-dose activity change, negative = inhibition, usual class: inhibitors; hit rate 6.9% among 320,000; further: potency means the concentration at half of the fitted maximal effect; on the % scale 0 is the no-effect control and ±100 the full control effect
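Infected RBCs, 2% Hct / 0.05% parasitemia final; luciferase-reporter P. falciparum; cpd 96 h, 37 C, 5% CO2; luciferase detection reagent; luminescence.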
NS1 inh – influenza NS1 inhibition; Potency, µM (doses to about 46.1 µM), for the others: at the highest dose activity, positive = more growth; hit rate 0.4% among 270,000; AID 2326; calls by dose curve; further: potency means the concentration at half of the fitted maximal effect; actives are rising curves; nearly all actives have a fitted effect of over 50% in size
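S. cerevisiae expressing influenza A NS1, grown in glucose, washed, then diluted 1:100 into pH 6.0 -URA galactose medium with 23 nl compound. Growth recovery read as OD600; NS1-free strain serves as control.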
* marks the source's active call; other numbers are inactive results; i = inactive; ? = inconclusive; nt = no result shown; + = active, no number. Unless noted, the call rests on the fitted dose curve; in most records, active means well fitted curve in the direction sought with a large enough effect; inconclusive means small, poorly fitted or top-dose-only effect, or another doubt; inactive means no such curve, though single readings can be large; an effect the other way counts as inactive or inconclusive.

SMILES	Pf growth 48h	Shiga inhibitor	Cycloheximide cs	Sm TGR inh	Pf growth 96h	NS1 inh
COc1ccc(NCc2cc3cc4c(cc3n(CC(=O)Nc3cc(C)cc(C)c3)c2=O)OCO4)cc1	nt	nt	nt	-2%	nt	nt
CN(C)S(=O)(=O)c1ccc(C(=O)Nc2nnc(-c3cccs3)o2)cc1	13µM*	16	19*	-13%	?	nt
CC(C)c1ccc(NC(=O)CN(C)S(=O)(=O)c2ccc3c(c2)n(C)c(=O)c(=O)n3C)cc1	nt	nt	nt	6%	nt	nt
Cc1ccccc1C(=O)NC(=S)NCCC1=CCCCC1	?	25	10	5µM*	0%	3%
Cc1cc(C)c(OCC(=O)Nc2nc3ccccc3[nH]2)c(C)c1	-10%	13	11	-11%	-17%	nt
COc1cc2ccccc2cc1C(=O)Nc1ccc(CN2CCOCC2)cc1	24%	35	20*	2%	242%	-3%
COc1ccc(OCc2nc(C#N)c(N3CCN(c4ccc(OC)cc4)CC3)o2)cc1	?	32	6	0%	3%	9%
CCOC(=O)/C(N=O)=C(\O)C1CCN(C(=O)OCC)CC1	nt	-9	-3	-24%	13µM*	-3%
CCOC(=O)CCCCC(=O)c1[nH]c(=O)[nH]c1CSc1nc(C)cc(=O)[nH]1	-11%	-11	-1	2.5µM*	nt	11%
CC1(c2ccc(OC(F)F)cc2)NC(=O)N(CC(=O)Nc2ccc(Cl)cc2F)C1=O (stereo not drawn)	39%	30	13*	9%	-5%	7%
O=C(C1CCN(S(=O)(=O)c2cccs2)CC1)N1CCN(c2ccccc2O)CC1	?	nt	nt	-7%	7.4µM*	nt
CSCc1c(C(=O)N2CCCc3ccccc32)oc2ccccc12	12µM*	nt	nt	-2%	-53%	nt
N=C1S/C(=C\c2ccc(-c3cccc(Cl)c3)o2)C(=O)N1c1nccs1	4.7µM*	10	9	-20%	?	9%
Cc1cc(C)c(NC(=S)N(CCc2ccncc2)C(C)C)c(C)c1	10µM*	-4	12	-5%	-7%	nt
O=C(Nc1ccncc1)c1cc(-c2cccc(Br)c2)nc2ccccc12	0.93µM*	nt	nt	-5%	0.83µM*	nt
CC(c1ccon1)N(C)C(=O)c1ccc2nc(Cc3cccc(Cl)c3)oc2c1 (stereo not drawn)	12%	10	19	-3%	?	1%
CCOc1ccccc1C(=O)Nc1cc(C(=O)NCCc2ccccc2)ccc1Cl	?	7	7	5%	?	20%
O=C(c1ccccc1)N1CCCC(c2nc3c(nnn3Cc3ccccc3)c(=O)[nH]2)C1 (stereo not drawn)	13µM*	-7	8	-1%	39%	0%
COc1ccc(NC(=O)/C(=C\c2ccccc2)NC(=O)c2ccco2)cc1	1%	-5	-2	5%	11%	4%
CCCNC(=O)c1nn2cc(Br)cnc2c1Cl	40%	-2	20	6%	-4%	nt
Cc1cc(C)nc(N/N=C2/CCSc3ccc(F)cc32)n1	?	6	10	-2%	10µM*	-64%
O=C(Nc1ccc(CN2CCCCC2)cc1)c1c(F)c(F)c(F)c(F)c1F	-12%	-4	0	-3%	?	6%
COc1ccc(C(CNC(=O)c2ccc(OCc3c(C)noc3C)cc2)N2CCCC2)cc1 (stereo not drawn)	4.7µM*	nt	nt	-24%	3.7µM*	nt
Cc1ccccc1CNC(=O)Cn1nc(C)c2nn(-c3ccc(Cl)cc3)c(C)c2c1=O	nt	nt	nt	-11%	nt	nt
COc1ccc(CC(=O)OC(C)CN2CCOCC2)cc1 (stereo not drawn)	5%	-3	-4	?	18%	5%
SMILES	Pf growth 48h	Shiga inhibitor	Cycloheximide cs	Sm TGR inh	Pf growth 96h	NS1 inh
CC1(C)CC(=O)C(Sc2nnc(-c3ccc(O)cc3)n2CC2CCCO2)C(=O)C1 (stereo not drawn)	nt	-9	-4	-33%	1µM*	-3%
CS(=O)(=O)c1ccc2nc(NC(=O)c3ccccc3)sc2c1	184%	39*	28*	3%	4%	2%
CC12CCC3C(CC=C4CC(O)CCC43C)C1C/C(=C\c1ccccc1F)C2=O (stereo not drawn)	?	-19	-5	-3%	5.9µM*	9%
Nc1nnc(CCCCCc2nnc(N)s2)s1	?	2	9	0%	1%	nt
COc1ccc(-c2noc(CNC(=O)c3ccccc3Br)n2)cc1	nt	nt	nt	-1%	nt	nt
COc1ccc(Sc2nc3ccccc3n3c(C(F)(F)F)nnc23)cc1	1%	61	-2	6%	?	5%
Cc1onc(-c2ccccc2)c1C(=O)OCC(=O)Nc1cccc(Cl)c1	12µM*	nt	nt	0%	?	nt
Cc1ccc(C(=O)N/C(=C\c2cccs2)C(=O)NC2CCCCC2)cc1	nt	-6	-1	-9%	4.1µM*	-14%
CC1CN(CC(O)COC(c2ccc(Cl)cc2)c2ccc(Cl)cc2)CC(C)O1 (stereo not drawn)	3.7µM*	-11	-3	-4%	?	-22%
COc1ccc(-c2cc(C)no2)cc1S(=O)(=O)N1CCOc2ccc(Cl)cc21	?	3	-4	-2%	10µM*	15%
COc1cc(NC(=O)/C=C/c2ccccc2)c(C(=O)O)cc1OC	3%	10	0	0%	35%	-1%
Nc1cc(C2CCCC2)nn1-c1ccccc1	125%	104*	46*	0%	138%	21%
COc1ccc(-c2cc(C(F)(F)F)nc(SCCC(=O)Nc3c(C)cccc3C)n2)cc1	nt	nt	nt	12%	nt	nt
Cc1cccc(C(=O)NCC2CCCO2)c1 (stereo not drawn)	19%	30	11	0%	-109%	3%
COc1ccc(C(=O)Nc2ccc3ccccc3n2)c(OC)c1OC	34%	74*	51*	1%	114%	9%
Cc1ccc(S(=O)(=O)C2CS(=O)(=O)CC2O)cc1 (stereo not drawn)	nt	12	-6	-2%	?	6%
Cc1cc(C)cc(N2CCn3c2nc2c3c(=O)n(Cc3ccc(Cl)cc3)c(=O)n2C)c1	nt	nt	nt	-3%	nt	nt
Cc1cc(NC(=O)CSCC(=O)OCc2nnc(-c3ccccc3)o2)no1	22%	30	16*	3%	26%	0%
CC(C)CC(=O)Nc1ccc(C(=O)COc2ccc(-c3nnco3)cc2)cc1	?	19	-3	-7%	2.1µM*	-6%
Cc1cccc(OCCOCCSc2ncccn2)c1	19%	41	10*	3%	-28%	-7%
CN1CCC(N(C)S(=O)(=O)c2ccc(NC(=O)Cc3ccc(F)cc3)cc2)CC1	-4%	nt	nt	-3%	?	nt
O=C(CCc1nc(-c2cccs2)no1)Nc1ccccc1[N+](=O)[O-]	nt	nt	nt	-11%	nt	nt
CCOc1ccccc1NC(=O)c1cccc(NC(=O)CC(c2ccccc2)c2ccccc2)c1	?	-12	8	-29%	?	?
COc1ccccc1-c1c(C)c(C)nc(N)c1C#N	0%	15	6	-123%	nt	-2%
